In all, about 3,600 compounds went through this assay and about 900 (25%) were called active. How the calls were made is not given here. The list is a sample of the results. A call without a number means that no potency is given here. Potency and affinity values are given separately.
Each compound was assayed against Protein Tat (Human immunodeficiency virus type 1 group M subtype B (isolate HXB2)) (UniProt P04608) (assay: inhibitors of Tat binding to TAR RNA, dose response, counter-screen for Vif-APOBEC3G degradation inhibitor project, biochemical, fluorescence polarization, FAM-labeled TAR RNA (AID 1117361)). Details: outcome: dose series up to 100 µM unless noted; series mostly up to 100 µM.
In the case of `Clc1ccc(Sc2cc(N3CCOCC3)nc(-c3ccccc3)n2)cc1`, the outcome is reported as “inactive”. With `O=C(NC1=NCCS1)C1CC2CCC1C2` (stereo unspecified) the outcome was “inactive”. In the case of `NC(=O)COC(=O)c1ccc(Oc2ccccc2)cc1`, the outcome is reported as “inactive”. `CCOc1ccc2nc(NC(=O)CCn3cccc3)sc2c1` was tested, and the outcome was “inactive”. In the case of `CCOC(=O)N1CCN(C(=O)c2cc3c(s2)-c2ccccc2OC3)CC1`, the outcome is reported as “inactive”. In the case of `COc1ccc(OC)c(S(=O)(=O)N2CCN(C)CC2)c1`, the outcome is reported as “inactive”. `O=C1N(c2ccccc2)C2CS(=O)(=O)CC2N1c1ccc(Cl)c(Cl)c1` (stereo unspecified) was tested, and the outcome was “inactive”. `COc1cccc(OC)c1C(=O)n1nc(C)cc1C` was tested, and the outcome was “inactive”. For `Cc1cc(S(=O)(=O)n2ccnc2)c(Cl)cc1Cl`, the outcome was “inactive”. With `O=C(Cc1ccccn1)c1ccncc1` the outcome was “inactive”. For `Cc1ccc(N=Nc2ccc(O)c(/C=N\NC(=O)c3ccc(N)cc3)c2)cc1C`, the outcome was “inactive”. In the case of `O=C(N/N=C/c1cccnc1)c1cc(O)c(O)c(O)c1`, the outcome is reported as “inactive”. For `CCC(Sc1nc(N)c(NC(=O)c2ccc(OC)c(OC)c2)c(=O)[nH]1)C(=O)OC` (stereo unspecified), the outcome was “inactive”. With `S=C(Nc1ccc(Oc2ccccc2)cc1)NC1CCCCC1` the outcome was “inactive”. For `CCCCCCc1nc2c(=O)[nH]c3ccccc3c2o1`, the outcome was “inactive”. With `CCOC(=O)COn1c(=O)c(-c2ccc(Cl)cc2)[n+]([O-])c2ccccc21` the outcome was “inactive”. With `COc1ccccc1OCC(=O)NCC1CCCN(Cc2cnn(C(C)C)c2)C1` (stereo unspecified) the outcome was “inactive”. With `CCC(C)c1c(O)nc(SCC(=O)N2CCOCC2)[nH]c1=O` (stereo unspecified) the outcome was “inactive”. With `CC1(C)CCC(=O)c2ccccc21` the outcome was “inactive”. In the case of `O=C(Oc1ccccc1)c1cccc2cccnc12`, the outcome is reported as “inactive”. `O=C(O)CCC(=O)N(Cc1cccs1)Cc1cccs1` was tested, and the outcome was “inactive”. For `CC(C)Cn1c(CCC(=O)O)ccc1-c1cccs1`, the outcome was “inactive”. `CCc1ccc(-c2nc(SCC(=O)NC3CCS(=O)(=O)C3)n[nH]2)cc1` (stereo unspecified) was tested, and the outcome was “inactive”. In the case of `O=C(CNC(=O)Cn1cnc2sc3c(c2c1=O)CCCC3)NCc1ccccn1`, the outcome is reported as “inactive”. For `Cc1cc(NC(=O)c2cncc(Br)c2)no1`, the outcome was “inactive”. For `O=C1c2ccccc2C(=O)N1OCCOCCOCCBr`, the outcome was “inactive”. `O=C1CCC(CCC(=O)N2CCCC(C(=O)c3ccc4c5c(cccc35)CC4)C2)=NN1` (stereo unspecified) was tested, and the outcome was “inactive”. In the case of `Cc1ccc(OCc2ccc(C(=O)NN)o2)cc1C`, the outcome is reported as “inactive”. For `CN(C)C(=O)c1ccc(COc2ccccc2Br)o1`, the outcome was “inactive”. `CCOC(=O)c1cc2c(c(CCO)n1)[C@H](CCO)N(S(=O)(=O)C(C)(C)C)C2` was tested, and the outcome was “inactive”. `O=C(CSc1nnc(-c2cccnc2)n1C1CCCCC1)NC1CCCCC1` was tested, and the outcome was “inactive”. `COc1ccc(-n2c(Cc3cccn3C)nnc2SCC(=O)Nc2ccccc2)cc1` was tested, and the outcome was “inactive”. In the case of `O=C(Cc1cc(=O)[nH]c(=O)[nH]1)NCC1CCCO1` (stereo unspecified), the outcome is reported as “inactive”. In the case of `Cc1cccc(-n2c(N)cc(=O)nc2SCC(=O)NC2CCCCC2)c1`, the outcome is reported as “inactive”. With `Cc1ccc(-n2c(SCC(=O)NCC3CCCO3)nc3c(c2=O)SCC3)cc1` (stereo unspecified) the outcome was “inactive”. In the case of `COc1ccc(OC)c(NC(=O)CSc2nnc(CCCO)n2-c2ccccc2)c1`, the outcome is reported as “inactive”. `N#Cc1ccccc1S(=O)(=O)N1CCN(C(=O)CN2CCCC2c2cccs2)CC1` (stereo unspecified) was tested, and the outcome was “inactive”. In the case of `COc1ccc(C(C)NC(=O)C2C(=O)NC3(C)CC2c2ccccc2O3)cc1` (stereo unspecified), the outcome is reported as “inactive”. In the case of `O=C(O/N=C\c1ccc(N2CCCCC2)c([N+](=O)[O-])c1)c1c(F)cccc1F`, the outcome is reported as “inactive”. `Nc1nc2n(n1)C(c1c(F)cccc1Cl)CC(c1ccc(F)cc1)N2` (stereo unspecified) was tested, and the outcome was “inactive”. With `CCOC(=O)Cn1c(=O)c2c(nc3n2CCN3Cc2ccccc2)n(C)c1=O` the outcome was “inactive”. With `O=C(Nc1ccccc1)c1ccc(S(=O)(=O)N(CCO)CCO)cc1` the outcome was “inactive”. In the case of `COc1ccccc1NC(=O)C12CC3CC(C1)CC(c1ccc(C)cc1)(C3)C2`, the outcome is reported as “inactive”. For `COc1ccc(N=c2scc(-c3ccc(OC)cc3)n2CCO)cc1`, the outcome was “inactive”. In the case of `O=C(c1ccccc1Br)N1CCN(c2ccccc2)CC1`, the outcome is reported as “inactive”. `COc1cc(OC)cc(C(=O)NNC(=O)c2ccccc2Br)c1` was tested, and the outcome was “inactive”. For `CC1=CC(C)(C)n2c(O)c(N=NC(N)=S)c3c(C)c(C)cc1c32`, the outcome was “inactive”. For `COc1ccccc1Oc1coc2cc(OC(=O)N3CCOCC3)ccc2c1=O`, the outcome was “inactive”. With `O=C(O)c1ccc(Sc2nnnn2-c2ccccc2)c([N+](=O)[O-])c1` the outcome was “inactive”. `CCCCN(C)C(=O)c1cn(CC)c2ccc(S(=O)(=O)N(C)C)cc2c1=O` was tested, and the outcome was “inactive”. In the case of `O=C(CCCc1c[nH]c2ccccc12)N1CCOCC1`, the outcome is reported as “inactive”. With `O=C(O)c1ccc(NS(=O)(=O)c2cccc(C(=O)Nc3ccc([N+](=O)[O-])cc3)c2)cc1` the outcome was “inactive”. With `COc1ccccc1C(=O)Nc1ccc(S(=O)(=O)Nc2cc(C)nc(C)n2)cc1` the outcome was “inactive”. With `CCn1c(C(=O)N2CCCC(C(=O)NCCc3ccc(C)cc3)C2)cc2sccc21` (stereo unspecified) the outcome was “inactive”. `CCCCOCCCNC(=O)c1ccc(OCC)cc1` was tested, and the outcome was “inactive”. `O=C(NC1CCCC1)c1ccc(CNc2c(N3CCOCC3)c(=O)c2=O)cc1` was tested, and the outcome was “inactive”. `CC1(C)Oc2ccc(C(=O)NC3CCCC3)cc2N(CC(=O)NC2CCCC2)C1=O` was tested, and the outcome was “inactive”. With `CCCNC(=O)c1cccc(Cn2nc(C)c(Br)c2C)c1` the outcome was “inactive”. In the case of `CCC(Nc1nc(-c2ccccc2)nc2ccccc12)C(=O)O` (stereo unspecified), the outcome is reported as “inactive”. For `Clc1ccc(Sc2oc(/C=N/n3cnnc3)cc2Br)cc1`, the outcome was “inactive”. In the case of `O=C1C(Cl)=C(Nc2ccc3cn[nH]c3c2)C(=O)c2ccccc21`, the outcome is reported as “inactive”. With `C/C(=N\NC(=O)C(C)Oc1ccc([N+](=O)[O-])cc1)c1ccccn1` (stereo unspecified) the outcome was “inactive”. `COC(=O)C1=C(C)N(C)C(C)=C(C(=O)OC)C1c1ccc(F)c(Br)c1` was tested, and the outcome was “inactive”. With `COc1cc(OC)cc(C(=O)NC2CCN(C(=O)N3c4ccccc4Sc4ccccc43)CC2)c1` the outcome was “inactive”. `Nc1c(-c2ccccc2Cl)cnn1-c1cccc([N+](=O)[O-])c1` was tested, and the outcome was “inactive”. `COC(=O)Nc1sc2c(c1C(=O)NCc1ccco1)CCCC2` was tested, and the outcome was “inactive”. In the case of `COc1ccc(-c2[nH]c(-c3ccc(C)cc3)nc2SCC(=O)NCc2ccco2)cc1OC`, the outcome is reported as “inactive”. In the case of `O=C1CC(SC(=Nc2ccccc2)Nc2ccccc2)C(=O)N1c1ccc(Cl)cc1` (stereo unspecified), the outcome is reported as “inactive”. For `O=C(NCc1ccc(F)cc1)C1CCCN(C(=O)Nc2ccccc2)C1` (stereo unspecified), the outcome was “inactive”. For `CCOC(=O)CC1COc2ccccc2N1C(=O)c1ccc(C)cc1` (stereo unspecified), the outcome was “inactive”. With `CS(=O)(=O)NCc1nnc(SCc2ccccc2C(F)(F)F)o1` the outcome was “inactive”. For `CSc1oc(-c2ccccc2)nc1S(=O)(=O)c1ccc(C)cc1`, the outcome was “inactive”. In the case of `COc1ccc2c(c1)c1ccc3c(c1n2C)C(=O)C=CC3=O`, the outcome is reported as “inactive”. With `Cc1ccc2c(c1)c1ccc3c(c1n2C)C(=O)C=CC3=O` the outcome was “inactive”. `COc1cc2c(cc1NC(=O)COC(=O)Cn1cnc3ccccc31)oc1ccccc12` was tested, and the outcome was “inactive”. With `CCOC(=O)C(CC(=O)O)=C(c1ccccc1)c1ccccc1` the outcome was “inactive”. For `CCOC(=O)CSc1nnc(-c2cccnc2)n1Cc1ccccc1`, the outcome was “inactive”. `CCc1cccc(NC(=O)CN(C)S(=O)(=O)c2cccc3nsnc23)c1` was tested, and the outcome was “inactive”. In the case of `O=C(OCc1c(Cl)cccc1Cl)c1cccnc1Cl`, the outcome is reported as “inactive”. `Cc1ccc(-c2csc(NC(=O)C3CC=CCC3C(=O)O)c2C(=O)OC(C)C)cc1` (stereo unspecified) was tested, and the outcome was “inactive”. For `O=C(C1CCCO1)N1CCC(c2nc3ccccc3[nH]2)CC1` (stereo unspecified), the outcome was “inactive”. With `O=C(C1CCN(S(=O)(=O)N2CCC3(CC2)OCCO3)CC1)N1CCOCC1` the outcome was “inactive”. For `O=C(NCC1CC1)c1ccc2c3n(nc2c1)-c1ccccc1CO3`, the outcome was “inactive”. With `O=C(NNC(=O)c1ccccc1O)c1cc2ccccc2o1` the outcome was “inactive”. With `COc1ccc(C(=O)NCc2cn3cccc(C)c3n2)cc1OC` the outcome was “inactive”. With `COc1ccc(Cl)c(NCCC(=O)O)c1` the outcome was “inactive”. `O=C(NCc1cccnc1)c1cc(S(=O)(=O)N2CCCCC2)ccc1Cl` was tested, and the outcome was “inactive”. `CC(=O)Nc1ccc(/C=N/Nc2ccc(C(=O)c3c(C)cc4ccccn34)cc2[N+](=O)[O-])cc1` was tested, and the outcome was “inactive”. With `NS(=O)(=O)c1ccc(NC(=O)COC(=O)c2cc(Cl)ccc2[N+](=O)[O-])cc1` the outcome was “inactive”. In the case of `Clc1ccc(/C(Cc2nc3ccccc3[nH]2)=N\Nc2ccccc2)cc1`, the outcome is reported as “inactive”. For `Cc1c(Cl)cccc1NC(=O)CC(Cc1ccccc1)C(=O)O` (stereo unspecified), the outcome was “inactive”. `COC(=O)c1cc2c(ccn2-c2ccc(F)cc2)n1CC(C)C` was tested, and the outcome was “inactive”. With `CC1CCN(c2nc3ccc(C(=O)N4CCN(Cc5ccccc5)CC4)cc3s2)CC1` the outcome was “inactive”. For `CCOC(=O)CSc1nnc(CNC(=O)c2cccs2)n1-c1ccccc1`, the outcome was “inactive”. `O=C(COC(=O)c1ccc(O)cc1O)NNC(=O)c1cccs1` was tested, and the outcome was “inactive”. For `COc1cccc(OC)c1OCCOCCn1cnc2ccccc2c1=O`, the outcome was “inactive”. For `COCC(=O)NCc1nc2ccccc2[nH]1`, the outcome was “inactive [at 50 µM]”. For `CCOC(=O)CSc1nnc(CNc2ccc(Cl)cc2)n1-c1ccccc1`, the outcome was “inactive”. `CCCNC(=O)COC(=O)c1ccccc1OCc1ccc(Cl)cc1` was tested, and the outcome was “inactive”. For `Clc1ccc(CNc2ccc(CNc3ncn[nH]3)cc2)c(Cl)c1`, the outcome was “inactive”. In the case of `COc1cccc(/C=N/NC(N)=S)c1OCc1ccccc1Cl`, the outcome is reported as “inactive”. `CCn1c(CNc2ccc(Cl)cc2)nnc1SCc1ccccc1` was tested, and the outcome was “inactive”. For `CCOc1cc(Cl)c(S(=O)(=O)NCc2ccccn2)cc1Cl`, the outcome was “inactive”. With `CCc1ccc(N2C(=O)Cc3c2nc(N)c(C#N)c3N)cc1` the outcome was “inactive”. In the case of `CCOC(=O)Cn1nc(-c2ccccc2)c2cnc3ccc(C)cc3c21`, the outcome is reported as “inactive”. `O=C1CC(c2c(F)cccc2Cl)C2=C(COC2=O)N1` (stereo unspecified) was tested, and the outcome was “inactive”. With `COc1cccc(CC(=O)N2CCCC(CO)(Cc3ccc(F)cc3F)C2)c1` (stereo unspecified) the outcome was “inactive”. `Cc1ccc(C(=O)COC(=O)CNC(=O)C(c2ccccc2)c2ccccc2)cc1[N+](=O)[O-]` was tested, and the outcome was “inactive”. In the case of `C=CCn1c(SCC(=O)c2c(N)n(C)c(=O)n(C)c2=O)nnc1-c1ccccc1F`, the outcome is reported as “inactive”. `O=c1c2c(-c3ccco3)csc2nc(SCc2cn3cccnc3n2)n1-c1ccccc1` was tested, and the outcome was “inactive”. For `N#CCOC(=O)c1sccc1-n1cccc1`, the outcome was “inactive”.

From PubChem BioAssay AID1117361 (Southern Research Institute, 2015)
